# PubChem BioAssay (EPA / NIEHS)
# Values joined by “and” are separate entries in the source; they are usually repeats but may differ in a detail not shown here. Identical values can stand only once. Inconclusive results are not listed. A structure can be active in one record and inactive in another. Active and inactive are the calls of the source. How the source made its calls: active means hit-call score of the fitted dose curve at least 0.9, where 1 is the maximum; inconclusive means response in the unintended direction; inactive means score below 0.9.
# Molecular target: Cellular tumor antigen p53 (Homo sapiens) (UniProt P04637)
# Assay: TOX21_p53_BLA_p3_ratio: Tox21 HCT-116 p53 Agonism Beta-lactamase Assay, Ratio, Phase 3 (AID 2283596)
# From the text: TOX21_p53_BLA_p3 is a cell-based, single-readout assay that uses HCT116, a human intestinal cell line, […] in a 1536-well plate.TOX21_p53_BLA_p3_ratio is an assay readout measuring reporter gene via receptor activity and designed using inducible reporter (beta lactamase induction) detected with GAL4 b-lactamase reporter gene. The signal is derived from the ratio of cleaved (ch2) to uncleaved (ch1) reporter gene substrate used as the measure of target activity.Data from the assay component TOX21_p53_BLA_p3_ratio was analyzed into 1 assay endpoint. This assay endpoint, TOX21_p53_BLA_p3_ratio, was analyzed in the positive analysis fitting direction relative to DMSO as the negative control and baseline of activity. Using a type of inducible reporter, gain-of-signal activity can be used to understand changes in the reporter gene as they relate to the gene TP53. Furthermore, this assay endpoint can be referred to as a primary readout, because this assay has produced multiple assay endpoints where this ratio serves a reporter gene function to understand target activity. To generalize the intended target to other relatable targets, this assay endpoint is annotated to the DNA binding intended target family, where the subfamily is tumor suppressor.
# Thawing Method: Place 14 mL of pre-warmed thaw medium into a 15 mL of conical tub. Remove the vial of cells to be thawed from liquid nitrogen and thaw rapidly by placing at 37C in a water bath with gentle agitation for 1-2 minutes. Decontaminate the vial by wiping with 70% ethanol before opening in a biological safety cabinet. Transfer the vial contents drop-wise into 14 mL of thaw medium in a sterile 15-mL conical tub. Centrifuge cells at 900 rpm for 4 minutes and resuspend in thaw medium. Transfer contents to the T75 tissue culture flask containing Thaw Medium and place flask in a humidified 37C/5% CO2 incubator. Switch to growth medium at first passage.Propagation Method: Aspirate medium, rinse once in DPBS, add 0.25% Trypsin/EDTA and swirl to coat the cell evenly. Add an equal volume of Growth Medium to inactivate Trypsin after 2-3 minutes incubation at 37C. Centrifuge cells at 900 rpm for 4 minutes and resuspend in growth medium. Cell should be passage or fed at least twice a week.Assay Protocol: Harvest cells from culture in growth medium and resuspend in assay medium. 2.2 Dispense 4000 cells/5 uL/well into 1536-well black/clear bottom plates using a Multidrop dispenser. After the cells were incubated at 37C for 5 hours, 23 nL of compounds dissolved in DMSO were transferred to the assay plate by a PinTool resulting in a 217-fold dilution. Incubate the plates for 16 hours at 37C, 5% CO2. Add 1 uL of 6X LiveBLAzer FRET B/G (CCF4-AM) Substrate Mixture to each well using a BioRAPTR dispenser and incubate the plates at room temperature for 2 hours. Measure fluorescence intensity at 460 and 530 nm emission and 405 nm excitation by an Envision detector. Data is expressed as the ratio of 460nm/530nm emissions. Add 4 uL of Cell-titer Glo to each well using BioRAPTR and incubate the plates at room temperature for 2 hours. Measure fluorescence intensity by a VewLux plate reader.
# Sequence of Cellular tumor antigen p53 (Homo sapiens) (P04637 whole entry, looked up): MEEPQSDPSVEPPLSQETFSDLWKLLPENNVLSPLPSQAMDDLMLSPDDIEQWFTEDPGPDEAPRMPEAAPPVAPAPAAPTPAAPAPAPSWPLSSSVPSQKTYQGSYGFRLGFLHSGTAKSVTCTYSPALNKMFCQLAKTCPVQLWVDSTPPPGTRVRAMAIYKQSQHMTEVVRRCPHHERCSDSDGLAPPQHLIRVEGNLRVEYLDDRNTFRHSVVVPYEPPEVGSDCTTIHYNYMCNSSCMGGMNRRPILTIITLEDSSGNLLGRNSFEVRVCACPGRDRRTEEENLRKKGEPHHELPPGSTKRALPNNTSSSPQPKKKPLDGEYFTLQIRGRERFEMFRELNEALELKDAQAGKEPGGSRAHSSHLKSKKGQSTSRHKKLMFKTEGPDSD
SMILES,outcome,AC50
CCCCCCOC(=O)C(C)C,inactive,
CC(C)=CCCC(C)CCOC=O (stereo not given),,69.8 µM (active)
O=C(O)CCCCCCCCC(=O)O,inactive,
O=C1NC2NC(=O)NC2N1 (stereo not given),inactive,
CN(C)CCOc1ccc(/C(=C(/CCCl)c2ccccc2)c2ccccc2)cc1,inactive,
CC(=O)C(C)O (stereo not given),inactive,
O=[N+]([O-])c1cccc(Cl)c1,inactive,
CC(=O)C1(C)CC2=C(CCCC2(C)C)CC1C (stereo not given),inactive,
CC(C)CCCCCCCCCCCCCCC(=O)O,inactive,
CCCCCCCCN1CCCC1=O,inactive,
O=C(CC(=O)c1ccccc1)c1ccccc1,inactive,
ON=C1CCCCC1,inactive,
CCN(CCN)c1cccc(C)c1,inactive,
C=C(C)C(=O)OCC(CC)(COC(=O)C(=C)C)COC(=O)C(=C)C,inactive,
N#Cc1ccc(CC(=O)c2cccc(C(F)(F)F)c2)cc1,inactive,
NCCNc1cccc2ccccc12,inactive,
CCCN(CCC)S(=O)(=O)c1ccc(C(=O)O)cc1,inactive,
CCc1cc(Cc2cc(CC)cc(C(C)(C)C)c2O)c(O)c(C(C)(C)C)c1,,32.6 µM (active)
CCC(Cl)C(Cl)C(Cl)CC(Cl)C(Cl)C(C)Cl (stereo not given),inactive,
O=C(O)c1cccnc1C(=O)O,inactive,

SMILES,outcome,AC50
C=C(C)CNCC,inactive,
CCCCC(CC)COC(=O)c1ccc(O)cc1 (stereo not given),,72.6 µM (active) and 85.1 µM (active)
Cc1cc(S(=O)(=O)O)ccc1N=Nc1c(O)ccc2ccccc12,inactive,
CC(=O)c1ccccn1,inactive,
CCCCCCCCc1ccc(S(=O)(=O)O)cc1,inactive,
COc1ccc(N)c([N+](=O)[O-])c1,inactive,
CC(C)(C)CC(C)(C)c1ccc(OCCOCC[N+](C)(C)Cc2ccccc2)cc1,inactive,61 µM (active)
CCCC[O][Al]([O]CCCC)[O]CCCC,inactive,
Cc1ccc(-c2ccccc2)cc1,inactive,
Clc1ccc(C(c2ccccc2Cl)C(Cl)Cl)cc1 (stereo not given),,55.9 µM (active) and 37.2 µM (active)
O=C(O)CCCCCCCCCCCC(=O)O,inactive,
O=c1c(O)c(-c2ccc(O)cc2)oc2cc(O)cc(O)c12,inactive,
NCC1CCCC(CN)C1 (stereo not given),inactive,
COC(=O)c1ccc(OC)cc1,inactive,
C1CCOC1,inactive,
Nc1ccn([C@H]2CS[C@@H](CO)O2)c(=O)n1,inactive,
CCCC1O[C@@H]2C[C@H]3[C@@H]4CCC5=CC(=O)C=C[C@]5(C)[C@H]4[C@@H](O)C[C@]3(C)[C@]2(C(=O)CO)O1 (stereo not given in full),inactive,
COC(=O)C=C(C)CCC=C(C)C,inactive,
O=[N+]([O-])c1ccc(O)cc1C(F)(F)F,,42 µM (active)
